# Not all results are given here.
# aSyn 5UTR act: Activators via SNCA 5'UTR binding, MLPCN; alpha-synuclein 5'UTR reporter, activators screen; activity score, % (tested at 7.5 µM), hits read low; 7.1% of 300,000 active; AID 1814; in the data active = activity score below about -60%
# Hits are given with their value; i = inactive.
SMILES,aSyn 5UTR act
Cc1nn(-c2ccc(Cl)nn2)c(=O)c2ccccc12,-89
Cc1ccccc1C(=O)/C(C#N)=N/Nc1c(C)n(C)n(-c2ccccc2)c1=O,i
Cc1ccc(NC(=O)c2cccc(C(=O)OC(C)C)n2)c(Br)c1,-73.0
COc1cc(/C=C2/C(=N)N3N=C(CC(=O)N4CCOCC4)SC3=NC2=O)ccc1OCc1ccccc1,-129
Cc1coc2c1C(=O)C(=O)c1c-2ccc2c1CCCC2(C)C,i
COc1cccc(NC(=O)Nc2ccc(Br)cn2)c1,-192.2
Fc1cccc(Cn2ccc(-c3ccc4c(c3)OCO4)n2)c1,-96.6
CCN(CC)S(=O)(=O)c1cc(C(=O)Oc2cccc(-c3cnc4ccccc4n3)c2)ccc1OC,-171.0
Cc1cc(NC(=O)C(C)C)ncc1NC(=O)c1ccccn1,-87.6
O=C(Cc1ccccc1)NNc1ccc2ccccc2c1,-100.6
COC(=O)c1sc(-c2ccc(Cl)cc2)cc1N,-101
CCOC(=O)Cc1csc(N/N=C\c2cccc(Br)c2)n1,-66
O=Cc1[nH]c2ccccc2c1N(C(=O)CCl)c1ccc([N+](=O)[O-])cc1,i
CCc1nc(SCc2ccc(Br)cc2)n[nH]1,-88
COc1ccc(CNC(=O)c2ccc(N3CCCC3=O)cc2)cc1,-71.0
CCCCC(=O)Nc1sc2c(c1C(N)=O)CCC2,-85.2
Cc1csc(NC(=O)NCC2CCCC(CNC(=O)Nc3nc(C)cs3)C2)n1 (stereo not drawn),-66.0
O=C(NN=C1CCN(Cc2ccccc2)CC1)c1ccccc1,-87.9
CC(C)(C)OC(=O)COc1ccc(/C=N/NC(=O)CN2CCCCC2)cc1,-85.7
NNc1nc2ccc(Cl)cc2s1,-140
O=C1C=C(Nc2ccc(O)cc2)C(=O)c2ccccc21,i
C/C(CC(=O)Nc1ccc(OCc2ccccc2)cc1)=N\NC(=O)C(=O)Nc1ccc(C)c(Cl)c1,-69.3
N#C/C(=C\c1ccc([N+](=O)[O-])cc1)c1nc(C2CC2)cs1,-84
C/C(=N\Nc1nc(C(C)(C)C)cs1)c1ccccc1,-159.8
c1csc(CSc2nnc3sc4ccccc4n23)c1,-81.2
SMILES,aSyn 5UTR act
Cc1ccccc1N=C1Nc2ccccc2CS1,-134.0
Cc1cc(C)nc(Nc2nc3ccccc3s2)n1,-176.9
CCN(CC1CCCO1)C(=O)c1cc(COc2cc(C)c(Cl)c(C)c2)on1 (stereo not drawn),-129.0
CC1CCC(NC(=O)c2ccc3snnc3c2)CC1 (stereo not drawn),-86.5
COc1cccc(C(NC(C)=O)c2ccc3cccnc3c2O)c1 (stereo not drawn),i
Cc1ccc(C(=O)Nc2cccc(C(F)(F)F)c2)cc1NC(=O)c1ccno1,i
Clc1ccc(-c2nc(Cc3ccccc3)no2)cc1,-141.0
Clc1ccc(-c2cc3ccccc3[nH]2)cc1,-217.6
COc1ccc2nc(NC(=O)CN3CCOCC3)sc2c1,-63.0
O=C1C(Cl)=C(NCc2cccnc2)C(=O)c2ccccc21,-141
C=CCn1c(=S)[nH]c2scc(-c3ccc(C)o3)c2c1=O,-69
C=CCN1C(=O)CS/C1=N\N=C\c1cccc([N+](=O)[O-])c1,-72.7
Cc1ccc(C2=NN(S(C)(=O)=O)C(c3cccs3)C2)cc1 (stereo not drawn),-146
O=C(Nc1ccc(N2CCOCC2)c(Cl)c1)c1cc2ccccc2o1,-203.7
CC(C)Sc1nnc(NC(=O)c2ccco2)s1,-64
CC(C)NC(=S)N/N=C/c1sc(N2CCCCC2)nc1-c1cccs1,-68.5
O=C(NC(=S)Nc1ccc2nc[nH]c2c1)c1ccccc1,-115.8
CC(=O)c1ccc(NC(=O)c2noc3c2CCCCC3)cc1,-87
O=C(Cc1ccc(Br)cc1)NCc1ccccc1,-66.9
COc1ccc(-n2cc(-c3ccccc3)[nH]c2=S)c(OC)c1,-74.9
COc1ccc(NC(=O)N2CCCCC2)cc1,-65.5
Cc1ccc(/C=C/C(=O)Nc2nc3ccccc3[nH]2)cc1,-185.7
O=C(OCC(=O)N1CCOCC1)c1cccc(F)c1,-87
Clc1ccc(CSc2snnc2-c2ccccc2)c(Cl)c1,-121
Cc1ccc(Nc2ncnc3ccccc23)cc1,-114.1
SMILES,aSyn 5UTR act
Cc1cc(Cl)ccc1OCc1cn2cccnc2n1,-123.6
Cc1ccc2[nH]c3c(c2c1)CCc1cn[nH]c1-3,-62
O=C1CC(c2ccc3c(c2)OCCO3)Oc2ccccc21 (stereo not drawn),-208.6
C=CCNC(=S)Nc1c(C(=O)OC)[nH]c2cc(OC)ccc12,-91
CCOC(=O)c1c(C)[nH]c(C(=O)OCc2ccccc2)c1C,-165.4
COc1cc(Cn2c(-c3nonc3N)nc3ccccc32)ccc1C,i
CCCOc1ccc(-c2nc(=S)[nH][nH]2)cc1,-76.8
Cc1ccc(CCC(=O)Nc2ccccc2F)s1,-91
COc1cccc(C(=O)Nc2nnc(C3CCCO3)s2)c1 (stereo not drawn),-99
O=C(COc1cccc2cccnc12)Nc1nccs1,-84.6
Clc1ccsc1-c1ccc2ccccc2n1,-113.3
Cc1ccc(O)c(-c2cc(C(=O)Nc3cccnc3)[nH]n2)c1,-166.2
O=[N+]([O-])c1ccc(O)c(/C=N/Nc2ccc(Cl)nn2)c1,i
COc1cccc(NC(=O)c2cnsn2)c1,-97.1
Clc1ccc(OCc2nc(-c3ccncc3)no2)c(Br)c1,-118.8
O=C(O)c1ccc(-c2nc(-c3ccccc3)cs2)cc1,-140.3
CNC(=O)c1csc(-c2ccc(C)cc2)n1,-80.8
CCN(CC)C(=O)CCc1nnc(Cc2cccc(C(F)(F)F)c2)o1,-177.1
CCOC(=O)Nc1nnc(-c2ccc(OC)cc2)s1,-65
CCC(=O)Nc1ccc2c(c1)ncn2-c1ccc(C)cc1,-77.0
O=C(Nc1ccc(Cl)cc1Cl)c1ccc2ncsc2c1,-177
COCCOCCn1c(/C=C/c2ccccc2)nc2ccccc21,-96.6
O/N=C/c1ccc(OCc2ccccc2F)c(Cl)c1,-92
Cc1onc(-c2c(F)cccc2Cl)c1C(=O)O/N=C(\N)c1ccc([N+](=O)[O-])o1,-80.0
O=C(Nc1ccc(Cl)c(Cl)c1)OCc1cccnc1,-73.0
SMILES,aSyn 5UTR act
Cn1c(CN2CCCC2)nc2cc(NC(=O)c3ccco3)ccc21,-115.8
N/C(=N\OC(=O)CCc1ccccc1)c1ccccc1Cl,-70
CCOc1cc2nc3c4ccccc4n(C)c3nc2cc1OCC,-62
Cc1ccc(NNC(=S)Nc2ccc(C(C)C)cc2)c(C)c1,-144.7
Cc1ccc(C(=O)Nc2ccc3ncccc3c2)cc1,i
CCCc1cc(C(=O)NCC(C)C)no1,-106
CC(C)(C)NC(=O)CCCSc1nc2ccccc2s1,-133
OCCN1CCN(CC(O)COc2ccc(C34CC5CC(CC(C5)C3)C4)cc2)CC1 (stereo not drawn),i
Cc1cccn2cc(CNc3ccccc3)nc12,-73
O=C(Nc1ccc(N2CCCC2)cc1)C(Cl)c1ccccc1 (stereo not drawn),-107.8
Cc1ccnc(NC(=O)C2CC(=O)N(Cc3ccccc3)C2)c1 (stereo not drawn),-111.7
COc1ccc(Cl)cc1-c1nc(-c2ccc(Br)o2)no1,-123
Cc1ccc2c(c1)N=C(c1ccc(Cl)cc1)CO2,-152
CC(C)(C)c1ccc(/C=C2\Oc3cc(O)ccc3C2=O)cc1,-68.7
Cc1ccccc1-c1nnn(Cc2ccc(F)cc2Cl)n1,-86
O=C(Nc1ccc2c(c1)COC2=O)c1ccc(Cl)c(Cl)c1,-143.1
Cc1ccc(-c2cc(-c3ccc(F)cc3)nc(N)c2C#N)o1,i
